# Hits are enriched below; roughly 7.6% of the tested compounds scored in any of these assays.
# KCNH2 3.1 inh = KCNH2 3.1 (human) potassium channel inhibition | U2OS KCNH2 3.1, thallium flux FluxOr; active compounds read low | activity change, % (tested at about 1.8 µM) | 340,000 compounds, 0.95% hits;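 active means maximum activity change below -70%; inconclusive means maximum activity change from -70% to -50%; inactive means maximum activity change above -50%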;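 further: thallium influx rate constant from kinetic fluorescence after stimulation buffer; on the % scale 0 is the no-effect control and ±100 the full control effect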
#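 Normalized rate constant (relative to positive and negative DMSO controls) derived from a 2 min kinetic fluorescence read after stimulation; U2OS cells expressing the 3.1 isoform via virus at 1.77 x 10^8 /mL.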
# KB-V1 MDR tox = KB-V1 MDR subline cytotoxicity. KB-V1 MDR cells viability, CellTiter-Glo, 72 h. Potency, µM (top dose mostly 46.1 µM), usual class: cytotoxic. 400,000 compounds, 3.4% hits. AID 1347076; further: potency means the concentration at half of the fitted maximal effect; on the % scale 0 is the no-effect control and ±100 the full control effect; nearly all actives have a fitted effect of over 60% in size
#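 KB-V1 MDR subline cells in DMEM (phenol-red free, 10% FBS) exposed to compounds in qHTS concentration series for 72 h at 37 degrees C. Viability read by CellTiter-Glo luminescence; concentration-effect curves fitted after normalization and correction.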
# KB-3-1 cytotox = kills parental KB-3-1 adenocarcinoma cells. KB-3-1 viability, CellTiter-Glo ATP luminescence, 72 h. Potency, µM (highest dose often 46.1 µM), actives largely listed as cytotoxic. 400,000 compounds, 1.4% hits; further: potency means the concentration at half of the fitted maximal effect; on the % scale 0 is the no-effect control and ±100 the full control effect; nearly all actives have a fitted effect of over 60% in size
#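 Luminescent ATP read-out (CellTiter-Glo) measures survival of drug-naive KB-3-1 cells after 72 h compound exposure at 37 °C. Titration series was screened from lowest to highest concentration, with DMSO vehicle plates as background controls.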
# hERG WT inh = KCNH2 (human, wildtype) channel inhibition | 340,000 compounds, 0.37% hits | activity change, % at 1.84 µM | AID 720551 | Q12809 | U2OS, BacMam KCNH2, thallium flux FluxOr; active compounds read low;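 active means maximum activity change below -70%; inconclusive means maximum activity change between -70% and -50%; inactive means maximum activity change above -50%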; further: on the % scale 0 is the no-effect control and ±100 the full control effect
# Target sequence (Q12809 whole entry, looked up): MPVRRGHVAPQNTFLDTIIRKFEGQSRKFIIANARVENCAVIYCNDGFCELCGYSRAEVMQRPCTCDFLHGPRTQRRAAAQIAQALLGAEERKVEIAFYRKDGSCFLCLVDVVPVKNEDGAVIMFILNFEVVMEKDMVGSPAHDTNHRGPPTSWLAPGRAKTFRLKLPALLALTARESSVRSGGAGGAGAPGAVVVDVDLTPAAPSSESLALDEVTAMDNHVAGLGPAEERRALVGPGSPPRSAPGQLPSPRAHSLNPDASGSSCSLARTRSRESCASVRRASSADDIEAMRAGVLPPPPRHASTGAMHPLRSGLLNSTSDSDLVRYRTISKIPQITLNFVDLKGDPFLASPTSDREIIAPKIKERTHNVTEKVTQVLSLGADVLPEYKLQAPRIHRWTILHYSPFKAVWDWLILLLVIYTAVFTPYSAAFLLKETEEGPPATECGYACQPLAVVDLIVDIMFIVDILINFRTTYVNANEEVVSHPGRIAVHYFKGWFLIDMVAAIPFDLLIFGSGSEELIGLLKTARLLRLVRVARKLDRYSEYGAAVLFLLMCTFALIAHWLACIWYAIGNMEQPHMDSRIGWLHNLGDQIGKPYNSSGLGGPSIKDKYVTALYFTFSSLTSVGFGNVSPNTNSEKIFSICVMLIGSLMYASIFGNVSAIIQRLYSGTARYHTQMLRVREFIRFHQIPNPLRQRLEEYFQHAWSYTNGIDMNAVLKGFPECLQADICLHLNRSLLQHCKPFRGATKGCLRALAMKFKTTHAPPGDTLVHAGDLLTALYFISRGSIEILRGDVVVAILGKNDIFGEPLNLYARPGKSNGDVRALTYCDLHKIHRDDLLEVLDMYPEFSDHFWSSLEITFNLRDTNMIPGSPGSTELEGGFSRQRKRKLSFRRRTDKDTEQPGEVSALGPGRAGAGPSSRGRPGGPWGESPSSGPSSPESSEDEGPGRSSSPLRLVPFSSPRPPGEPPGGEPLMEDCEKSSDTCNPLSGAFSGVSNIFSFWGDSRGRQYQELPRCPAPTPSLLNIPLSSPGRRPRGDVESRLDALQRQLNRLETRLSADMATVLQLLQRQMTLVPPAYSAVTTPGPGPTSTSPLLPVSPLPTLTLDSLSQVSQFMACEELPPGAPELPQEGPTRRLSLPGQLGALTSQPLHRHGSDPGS
#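 U2OS cells were transduced with wild-type KCNH2 virus (2.03 x 10^8 / mL) for 4 h at room temperature, then cultured overnight at 37 C. Thallium flux was read with FluxOr dye. Rate constants were normalized to DMSO controls.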
# MCF10A rereplic = DNA re-replication induction in MCF 10a cells; MCF 10A DNA re-replication, Hoechst nuclear intensity, 48 h; Potency, µM (series often up to 46.1 µM), without a hit: at the top dose activity, positive = re-replication, actives largely listed as activators; 350,000 compounds, 2.9% hits; AID 624296; further: potency means the concentration at half of the fitted maximal effect; % of control where 0% means no effect; nearly all actives have a fitted effect of over 50% in size
# SW480 rereplic = DNA re-replication induction in SW480 cells | Potency, µM (series often up to 46.1 µM), for the others: at the highest dose re-replication activation, hits mostly activators | SW480 DNA re-replication, Hoechst DNA content imaging, 48 h | 340,000 compounds, 1.8% hits | AID 624297; further: potency means the concentration at half of the fitted maximal effect; % of control where 0% means no effect; nearly all actives have a fitted effect of over 55% in size
#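 Quantitative HTS format with DMSO vehicle controls; 48 hr drug incubation at 37 C, then 40 min Hoechst staining and scanning imager measurement at 405 nm excitation.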
# Starred values were filed as active, the others as inactive; i = inactive; ? = inconclusive; nt = not tested or not shown; ! = not active in a repeat; [ ] = dose if it differs, or a comment. Unless noted, the call rests on the fitted dose curve; in most records, active means well fitted curve in the direction sought with a large enough effect; inconclusive means small, poorly fitted or top-dose-only effect, or another doubt; inactive means no such curve, though single readings can be large; an effect the other way counts as inactive or inconclusive.
SMILES,KCNH2 3.1 inh,KB-V1 MDR tox,KB-3-1 cytotox,hERG WT inh,MCF10A rereplic,SW480 rereplic
O=C(O)c1cc(-c2ccc(/C=N/N3C(=O)C4C5C=CC(C6CC56)C4C3=O)o2)ccc1Cl (centres undefined),1.2,i,i,-12.8,-0.9%,-3.0%
COc1cc2ccccc2cc1C(=O)OCC(=O)Nc1ccc(Br)cc1,nt,i,i,nt,nt,nt
O=C(CSc1nnc(-c2ccc(Cl)cc2)o1)Nc1ccc(F)cc1,nt,i,?,nt,nt,nt
Cn1c(NCC2CCCCC2)nc2cc(-c3ccsc3)sc2c1=O,nt,i,18.4µM*,nt,nt,nt
C#CCN(C[C@@H]1[C@@H](OC(=O)NCc2ccco2)[C@@H](OC(=O)NCc2ccco2)Cn2c(=O)n(CCCCCC)c(=O)n21)S(=O)(=O)c1ccc(C)cc1,-11.1,i,?,-3.3,nt,nt
N#CCCn1cc(C=C(C#N)C#N)c(-c2ccc(Cl)cc2)n1,19.8,i,i,-1.5,3.66µM*,?
COc1ccccc1N1CCN(C(=O)c2ccc3[nH]c(C)c(C)c3c2)CC1,5.6,4.61µM*,1.64µM*,-10.6,?,2.31µM*
CC(C)c1nnc(-c2ccc(Cl)cc2)c(N(C)C)n1,0.4,20.6µM*,i,3.1,1.7%,-2.2%
CC(=O)c1c(C)[nH]c(C(=O)NCc2ccccc2F)c1C,-1.9,i,i,-2.0,-3.8%,-5.1%
Nc1c(C(=O)NCCc2ccccc2)sc2nc(N3CCOCC3)c3c(c12)CCCC3,-8.0,i,i,-12.0,16.4µM*,14.6µM*
COc1nc(OC)nc(Oc2ccc(Cl)cc2[N+](=O)[O-])n1,-3.0,i,i,-6.9,1.7%,-4.7%
CCNC(=O)OCC(CC)NC(=O)OCC(C)C (centres undefined),8.1,i,i,13.7,1.2%,-8.0%
CN(C)CCNC(=O)/C(=C/c1ccc(-c2cccc(Cl)c2)o1)NC(=O)c1ccccc1,-1.9,i,i,0.8,?,?
CCC(=O)N1CCN(c2ccc(Cl)cc2NC(=O)Cc2ccc(Cl)cc2)CC1,-75.3*,3.66µM*,i,22.3,-9.0%,8.8%
CCN(Cc1ccncc1)C(=O)c1ccccc1NS(=O)(=O)c1ccc(F)cc1,8.3,i,i,0.6,-0.7%,-7.7%
O=S(=O)(Nc1ccc(-c2ccc3nncn3n2)cc1)c1cc(F)ccc1F,5.6,i,i,13.2,-5.2%,-72.4%
O=C(Nc1ccc(Oc2ccccc2)cc1)c1ccc(Cn2c(=O)[nH]c3ccsc3c2=O)cc1,-0.9,i,i,14.3,?,-4.5%
CCCC[C@@H]1CNC(=O)C(=O)N1CC(C)(C)C,2.8,i,?,1.7,16.9%,-13.3%
COc1ccccc1C=NN=C(NN=Cc1ccccc1OC)NN=Cc1ccccc1OC,21.8,20.6µM*,?,36.8,26.2%,?
COc1cccc(C2CC(=O)Nc3cc4c(cc32)OCO4)c1OC(C)C (centres undefined),nt,i,i,nt,nt,nt
COc1ccc(/C=N/NC(=O)c2nc(-c3ccccc3)n(-c3ccccc3)n2)c(O)c1,-41.9,i,?,-10.0,7.31µM*,?
CCOc1ccc(N(C)S(=O)(=O)c2ccc(C)c(C(=O)NCc3cccs3)c2)cc1,-11.3,?,?,8.2,8.9%,-2.1%
CCOC(=O)C1CCCN(c2nc(C)nc3c2oc2ccccc23)C1 (centres undefined),13.3,8.2µM*,i,-10.2,56.8%,29.4%
Cc1ccc(NC(=O)c2cn(CCC#N)nc2-c2cccs2)c([N+](=O)[O-])c1,-6.0,?,i,14.6,-5.3%,-2.8%
CC(C)c1ccc(/C=N/n2c(COc3ccccc3)n[nH]c2=S)cc1,15.2,?,i,1.3,20.6µM*,8.4%
SMILES,KCNH2 3.1 inh,KB-V1 MDR tox,KB-3-1 cytotox,hERG WT inh,MCF10A rereplic,SW480 rereplic
COc1ccccc1NS(=O)(=O)c1ccc(NN=C2CCCC2)c([N+](=O)[O-])c1,7.9,2.91µM*,i,0.6,11.4%,-1.4%
CCc1nc(N2CCN(Cc3ccc4c(c3)OCO4)CC2)c2oc3ccccc3c2n1,-25.5,10µM*,20µM*,2.0,9.2µM*,?
CCOC(=O)c1cc2c(=O)n3cccc(C)c3nc2n(CCOC)c1=NC(C)=O,4.1,?,i,1.3,3.66µM*,5.8µM*
CCOC(=O)C1(Cc2ccccc2)CCN(Cc2cccn2-c2nccs2)CC1,-3.3,i,i,-1.1,?,?
COC(=O)c1c(C)oc2ccc(N(C(=O)c3ccncc3)S(=O)(=O)c3ccc(Br)cc3)cc12,nt,i,i,nt,nt,nt
CCn1ncc(C2=NOC(C(=O)NCc3ccccc3)C2)c1C (centres undefined),9.5,?,1.64µM*,-5.5,4.61µM*,3.66µM*
CC(C)C(=O)NNC(=O)CC(=O)Nc1ccccc1C(=O)O,-15.7,i,i,nt,-6.3%,1.6%
Cc1ccn2c(Nc3ccccc3C)c(-c3ccncc3)nc2c1,-9.5,23.1µM*!,i,-24.2,-0.4%,?
Cc1ccc(/C=C/C(=O)c2ccc(O)cc2)cc1,-39.7,?,?,-1.3,?,18.4µM*
Cc1ccc(SC[C@H](Cc2ccccc2)N2CCN(CCc3ccccc3)CCC2=O)cc1,-106.3*,i,i,-100.9*,-25.0%,-4.7%[9.22 µM]
CCCCn1c(-c2ccc(Br)cc2F)nc2c1c(=O)[nH]c(=O)n2CC(C)C,9.4,i,i,0.7,18.4µM*,1.4%
COC(=O)c1ccccc1NC(=O)N1CCCC1,-24.5,?,i,-10.2,-4.3%,0.6%
C=CCOc1ccc(C2=NOC(C(=O)Nc3ccc4c(c3)OCCO4)C2)cc1OC (centres undefined),3.8,i,i,-189.4*,?,10.4%
C[N+]1(CC(=O)c2ccc(Cl)c(Cl)c2)CCOCC1,nt,i,i,nt,nt,nt
Cc1ccc(N=CC2=C(O)CC(c3ccco3)CC2=O)cc1 (centres undefined),-15.2,?,i,1.1,8.0%,-0.4%
O=c1[nH]c(CN2CCN(Cc3ccccc3)CC2)nc2scc(-c3ccccc3)c12,-3.5,?,i,17.3,2.3%,?
CCN(CC)c1ccc(/C=C/c2cccc[n+]2C)c(OC)c1,1.4,i,0.651µM*,-17.7,?,18.4µM*
CC1(C(=O)NCc2ccccc2)Cc2c(-c3ccc(C(N)=O)cc3)ccnc2O1 (centres undefined),nt,i,8.2µM*,nt,nt,nt
CCCCN(CC)CCCNC(=O)c1cc2c(=O)n(C)c3ccccc3c2n1C,17.8,i,16.4µM*,-3.3,?,10.9%
CC1=C(C(=O)Nc2cccnc2)C(c2ccccc2)n2nc(SCc3ccccc3Cl)nc2N1 (centres undefined),nt,?,i,nt,nt,nt
Cc1ccc(N2C(=O)CC(n3nc(C)cc3C)C2=O)cc1 (centres undefined),-210.9*,i,i,-6.1,-3.1%,2.7%
CCCc1nn2c(=O)cc(COC(=O)c3cccs3)nc2s1,nt,i,i,nt,nt,nt
Cc1cc(-c2ccc(N3CCOCC3)cc2)nc2ccccc12,-7.8,i,i,-13.4,20.6µM*,?
